Reference: PubChem BioAssay AID2158 (National Center for Advancing Translational Sciences (NCATS), 2009)
Inconclusive results are not listed. Active and inactive are the calls of the source. The call rests on the fitted dose curve; in most records, active means well fitted inhibition curve with a large enough effect; inconclusive means small, poorly fitted or top-dose-only effect; inactive means no such curve, though single readings can be large or run the other way.

The molecules below were run against Cruzipain (Trypanosoma cruzi) (UniProt P25779) (assay: Confirmation qHTS Assay for Inhibitors of Cruzain). Conditions: purified cruzain, Z-FR-AMC fluorescence, 0.01% Triton.
Sequence of Cruzipain (Trypanosoma cruzi) (P25779 123-467 limits assumed): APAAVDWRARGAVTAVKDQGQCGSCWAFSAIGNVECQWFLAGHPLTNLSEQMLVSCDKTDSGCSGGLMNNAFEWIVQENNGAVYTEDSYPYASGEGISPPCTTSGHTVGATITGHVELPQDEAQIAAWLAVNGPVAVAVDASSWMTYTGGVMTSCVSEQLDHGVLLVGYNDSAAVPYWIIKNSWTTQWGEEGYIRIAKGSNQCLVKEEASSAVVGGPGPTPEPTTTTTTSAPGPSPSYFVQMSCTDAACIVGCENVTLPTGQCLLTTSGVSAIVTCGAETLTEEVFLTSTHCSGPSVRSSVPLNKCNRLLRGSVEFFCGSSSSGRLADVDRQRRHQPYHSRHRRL
Summary of the method: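 Purified cruzain, 1.5 nM, pre-incubated 15 min at room temperature with compound in 100 mM sodium acetate pH 5.5, 5 mM DTT, 0.01% Triton X-100. Then 2 uM Z-FR-AMC added; AMC fluorescence (ex 360/em 450 nm) increase over 60 s gave reaction progress.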
Further: nearly all actives have a fitted effect of over 40% in size.
Potency means the concentration at half of the fitted maximal effect.
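Wherever activity change, negative = inhibition is given: plate controls were uninhibited enzyme control for no effect and buffer wells lacking enzyme for full effect.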

| SMILES | activity change, negative = inhibition | Potency |
| --- | --- | --- |
| Cc1ccc(O/C=C2/Nn3c(nnc3-c3cc(-c4ccccc4)n[nH]3)S2)cc1 | -1.56% (inactive) |  |
| N#Cc1nc(Nc2cccc(Cl)c2)c2ncn(C3CCCC3)c2n1 |  | 50.1 nM (active) |
| N#Cc1nc(Nc2cc(F)cc(F)c2)nc(NC2CCCC2)n1 |  | 63.1 nM (active) |
| O=C(Nc1ccccc1)c1ccc(-n2nncc2-c2ccccc2)cc1 | -11.6% (inactive) |  |
| Cc1ccc(C(=O)NCCn2c(N)c(C#N)c3nc4ccccc4nc32)cc1 | -28.5% (inactive) |  |
| O=C(COC(=O)CCSc1ccccc1Cl)Nc1ccc(F)cc1F |  | 14100 nM (active) |
| CNC(=O)c1ccc2nc(-c3ccco3)c(-c3ccco3)nc2c1 |  | 7080 nM (active) |
| C=CCNC(=O)c1ccc2nc(-c3ccco3)c(-c3ccco3)nc2c1 |  | 15800 nM (active) |
| CCC(c1nnnn1Cc1ccccc1)N(Cc1ccccc1)Cc1cc2cc(C)ccc2[nH]c1=O (stereo not drawn) | -9.93% (inactive) |  |
| CCn1cnc2c(NCCc3cccnc3)nc(C#N)nc21 |  | 10000 nM (active) |
| COc1cccc(C(=O)NC2CCN(C#N)CC2)c1 | -6.95% (inactive) |  |
| N#Cc1nc(NCCO)nc(Nc2ccccc2)n1 |  | 1580 nM (active) |
| Cc1ccc(C)c(-c2csc(-c3c(N)c(C(=O)c4ccc5c(c4)OCO5)n4ccccc34)n2)c1 | -1.82% (inactive) |  |
| O=C(CNC(=O)c1ccccc1)N[C@H](C(=O)Nc1cc(C(F)(F)F)ccc1Cl)c1ccccc1 | -13.5% (inactive) |  |
| O=C(CNC(=O)c1ccccc1)OC(C(=O)Nc1cc([N+](=O)[O-])ccc1F)c1ccccc1 (stereo not drawn) |  | 12600 nM (active) |
| O=C(NCCc1nc2ccccc2n1CCOc1ccccc1)C1CCCCC1 |  | 794 nM (active) |
| CC(C)(C)OC(=O)NCc1nnc(-c2cc3ccccc3[nH]2)s1 | -12.9% (inactive) |  |
| Cc1ccccc1-c1nc2c(=O)n(C)c(=O)nc-2n(C)n1 |  | 891 nM (active) |
| Cc1ccc(Cn2c(CCNC(=O)c3cccc(C)c3)nc3ccccc32)cc1 |  | 2820 nM (active) |

| SMILES | activity change, negative = inhibition | Potency |
| --- | --- | --- |
| Cc1ccc(S(=O)(=O)NC(N)=NCCC[C@@H](NC(=O)CNC(=O)c2ccccc2)C(=O)Nc2cc(C(F)(F)F)ccc2Cl)cc1 | -20% (inactive) |  |
| CCn1nc(-c2ccc(C)cc2)nc2c(=O)n(C)c(=O)nc1-2 |  | 2820 nM (active) |
| N#Cc1nc(Nc2cccc3ccccc23)nc(NC2CCCC2)n1 |  | 2820 nM (active) |
| Cc1ccc(OCCCn2c(CCNC(=O)C3CCCCC3)nc3ccccc32)cc1 |  | 794 nM (active) |
| N#Cc1nc(NCCCCO)nc(Nc2ccccc2)n1 |  | 891 nM (active) |
| Clc1ccc(-c2nn3c(-c4cc(-c5ccccc5)n[nH]4)nnc3s2)cc1 | -13.4% (inactive) |  |
| O=c1cc(-c2ccccc2Cl)oc2c(NS(=O)(=O)c3cc(Cl)cc(Cl)c3O)ccc(O)c12 |  | 7080 nM (active) |
| Cc1ccccc1OCCCCn1c(CCNC(=O)C2CCCCC2)nc2ccccc21 |  | 562 nM (active) |
| N#Cc1nc(Nc2cc(F)cc(F)c2)c2ncn(CC(F)F)c2n1 |  | 10 nM (active) |
| N#Cc1nc(N2CCCCC2)nc(N2CCOCC2)n1 |  | 2820 nM (active) |
| O=C(NC(=S)Nc1cccc(Cl)c1N1CCCC1)c1ccc(-c2cccc([N+](=O)[O-])c2)o1 | -8.07% (inactive) |  |
| CCn1cnc2c(Nc3ccc(CCC(=O)N=C(N)N)cc3)nc(C#N)nc21 |  | 35500 nM (active) |
| Cc1ccc(CN(Cc2cc3cc4c(cc3[nH]c2=O)OCCO4)Cc2nnnn2Cc2ccco2)cc1 | -25.4% (inactive) |  |
| COc1ccc(-c2cnnn2-c2ccc(NC(=O)/C=C/c3ccc(OC)c(OC)c3)cc2)cc1 |  | 15800 nM (active) |
| CC(C)(C)c1ccc(C(=O)NCC(=O)OC(C(=O)Nc2cc(C(F)(F)F)ccc2Cl)c2ccccc2)cc1 (stereo not drawn) | -14% (inactive) |  |
| N#Cc1nc(NCCCO)nc(Nc2ccccc2)n1 |  | 2240 nM (active) |
| COC(=O)CCC(C)C1CCC2C3C(O)C[C@@H]4CC(O)CC[C@@]4(C)C3CC(O)[C@]12C (stereo partly drawn) | -0.647% (inactive) |  |
| NC(=S)n1[nH]c(-c2ccc([N+](=O)[O-])cc2)c(N=Nc2ccc(O)cc2)c1=O | -8% (inactive) |  |
| O=C(CNC(=O)C1CCCCC1)OCC(=O)c1ccc(Br)cc1 |  | 2240 nM (active) |
